# According to PubChem BioAssay (NCATS):
# Several values for one entry are separate records, joined by “and”; a condition that tells them apart may be missing. Equal values may be shown once. Unmarked numbers belong to inactive results. Records with an inconclusive call do not appear. Where a call stands in place of a potency, no number is given. Where a structure was tested more than once in an assay, its records may differ in their call. Activity calls are given as the source filed them. Unless noted, calls follow the shape of the dose curve; as a rule, active = well fitted curve in the direction sought with a large enough effect; inconclusive = small, poorly fitted or top-dose-only effect, or another doubt; inactive = no such curve, though single readings can be large; an effect the other way counts as inactive or inconclusive.
# Experiments:
# [1] = Drug repurposing screens with cells derived from glioblastoma tumor samples (AID 1345199); settings: GBM patient neurospheres viability, ATP luminescence, 48 h; also: nearly all actives have a fitted effect of over 40% in size; also: potency is read from the fitted curve at half-maximal effect
# Procedure, shortened: (§1)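 Four patient lines of CD133+ GBM neurospheres were screened at several concentrations; hits were retested in those lines plus three slower-growing GBM lines, using 48-hour treatment and ATP-based viability.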
# astro = control astrocytes; assay: as above; settings: viability, ATP luminescence, 48 h; series mostly up to 45.9 µM
# Procedure, shortened: as §1
# Es-2 = assay: Primary qHTS to identify gynecologic anti-cancer compounds using libraries of approved drugs and bioactive compounds (AID 1345084); settings: Gynecologic cancer cell panel viability, ATPlite luminescence, 48 h; series mostly up to 57.5 µM; also: nearly all actives have a fitted effect of over 55% in size; also: potency is read from the fitted curve at half-maximal effect
# Procedure, shortened: (§2)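 Luminescence from the ATPlite ATP-monitoring reagent indicates viable cell number; lower signal means cytotoxicity. Cells received compound 16 h after seeding and were exposed for 48 h across five concentrations.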
# HeLa = assay: as above; settings: Gynecologic cancer cell panel viability, ATPlite luminescence, 48 h; series mostly up to 57.5 µM
# Procedure, shortened: as §2
# Hek293T = assay: as above; settings: Gynecologic cancer cell panel viability, ATPlite luminescence, 48 h, control line for the selectivity index; series mostly up to 57.5 µM
# Procedure, shortened: as §2
# PA-1 = assay: as above; settings: Gynecologic cancer cell panel viability, ATPlite luminescence, 48 h; series mostly up to 57.5 µM
# Procedure, shortened: as §2
# Tov-21-G = assay: as above; settings: Gynecologic cancer cell panel viability, ATPlite luminescence, 48 h; series mostly up to 57.5 µM
# Procedure, shortened: as §2
# Tov112D = assay: as above; settings: Gynecologic cancer cell panel viability, ATPlite luminescence, 48 h; series mostly up to 57.5 µM
# Procedure, shortened: as §2
# JEG-3 = assay: as above; settings: Gynecologic cancer cell panel viability, ATPlite luminescence, 48 h; series mostly up to 57.5 µM
# Procedure, shortened: as §2
# OV90 = assay: as above; settings: Gynecologic cancer cell panel viability, ATPlite luminescence, 48 h; series mostly up to 57.5 µM
# Procedure, shortened: as §2
# SKOV3 = assay: as above; settings: Gynecologic cancer cell panel viability, ATPlite luminescence, 48 h; series mostly up to 57.5 µM
# Procedure, shortened: as §2
# [2] = target: Nuclear receptor subfamily 1 group I member 2 (Rattus norvegicus) (UniProt Q9R1A7); assay: qHTS assay for small molecule activators of the rat pregnane X receptor (rPXR) signaling pathway (AID 651751; call rule not given here); settings: rPXR reporter cells, luciferase (One-Glo), 24 h
# Nuclear receptor subfamily 1 group I member 2 (Rattus norvegicus), sequence (Q9R1A7 whole entry, looked up): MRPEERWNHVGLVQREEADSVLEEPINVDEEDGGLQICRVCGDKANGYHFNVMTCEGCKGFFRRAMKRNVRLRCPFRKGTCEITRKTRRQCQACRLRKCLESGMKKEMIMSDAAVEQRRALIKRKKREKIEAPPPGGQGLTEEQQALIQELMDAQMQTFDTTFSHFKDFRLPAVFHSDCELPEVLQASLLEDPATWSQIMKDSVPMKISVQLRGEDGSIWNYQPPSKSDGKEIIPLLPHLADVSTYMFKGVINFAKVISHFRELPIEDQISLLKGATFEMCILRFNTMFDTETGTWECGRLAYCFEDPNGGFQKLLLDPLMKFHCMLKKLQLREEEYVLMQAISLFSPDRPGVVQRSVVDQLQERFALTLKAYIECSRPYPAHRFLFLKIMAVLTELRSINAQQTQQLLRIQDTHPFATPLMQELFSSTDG
# [3] = qHTS assay to identify inhibitors of the type 1 interferon - major histocompatibility complex class I in skeletal muscle: Counter screen cell viability and HiBit confirmation (AID 1347412); settings: iHSKM muscle cells + IFN-b, HiBiT or CellTiter-Glo, 24 h; HiBiT; also: potency is read from the fitted curve at half-maximal effect; nearly all actives have a fitted effect of over 60% in size
# Procedure, shortened: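 CRISPR HLA-B*08:01-HiBit immortalized human myoblasts (C25cl48) stimulated with 4 ng/ml IFN-beta and compounds (12-point 1:3, top 46 uM final) for 24 h at 37 C. Duplicate plates read by HiBit lytic luminescence or CellTiter Glo ATP.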
# [4] = at 91.6 µM (top of the series), tumour line B
# [5] = at 91.6 µM (top of the series), tumour line D
# [6] = at 45.9 µM (top of the series), tumour line B
# [7] = at 45.9 µM (top of the series), tumour line D
# [8] = at 46 µM (top of the series), tumour line A
compound,measurement,setting,value
COc1ccc2c3c1O[C@H]1[C@@H](O)C=C[C@H]4[C@@H](C2)N(C)CC[C@@]341,"activity, negative = cell killing",[1]; [4],-11%
same,"activity, negative = cell killing",[1]; [5],-4.9%
same,Potency,[1]; tumour line A,44.7 µM (active)
same,Potency,astro,inactive
CC#C[C@]1(O)CC[C@H]2[C@@H]3C[C@H](C)C4=CC(=O)CC[C@]4(C)[C@H]3CC[C@@]21C,Potency,Es-2,inactive
same,Potency,HeLa,6.31 µM (active)
same,Potency,Hek293T,inactive
same,Potency,PA-1,25.1 µM (active)
same,Potency,Tov-21-G,inactive
same,Potency,Tov112D,inactive
CCC1(CC)C(=O)NC(=O)NC1=O,Potency,Es-2,inactive
same,Potency,HeLa,inactive
same,Potency,JEG-3,inactive
same,Potency,OV90,inactive
same,Potency,PA-1,inactive
same,Potency,SKOV3,inactive
same,Potency,Tov-21-G,inactive
same,Potency,Tov112D,inactive
same,"activity, negative = cell killing",[1]; [6],3.52%
same,"activity, negative = cell killing",[1]; [7],-15.8%
same,"activity, negative = cell killing",[1]; [8],-22.6%
same,Potency,astro,inactive
N#Cc1nn(-c2c(Cl)cc(C(F)(F)F)cc2Cl)c(N)c1S(=O)C(F)(F)F (stereo unspecified),Potency,Es-2,inactive
same,Potency,HeLa,inactive
same,Potency,JEG-3,inactive
same,Potency,OV90,inactive
same,Potency,PA-1,inactive
same,Potency,Tov-21-G,inactive
same,Potency,Tov112D,inactive
same,"activity, negative = cell killing",[1]; [6],-25.5%
same,max response,[2],-15%
Oc1ccc2[nH]cc(CCCCN3CC=C(c4ccccc4)CC3)c2c1,Potency,Es-2,inactive
same,Potency,HeLa,inactive
same,Potency,JEG-3,inactive
same,Potency,OV90,inactive
same,Potency,SKOV3,inactive
same,Potency,Tov-21-G,inactive
same,Potency,Tov112D,inactive
CC[C@H]1C[C@H]2[C@@H]3CCC4=CC(=O)CC[C@@H]4[C@H]3CC[C@]2(C)[C@H]1O,Potency,Es-2,inactive
same,Potency,JEG-3,inactive
same,Potency,OV90,inactive
same,Potency,Tov-21-G,inactive
same,Potency,Tov112D,inactive
same,Potency,[1]; tumour line A,10 µM (active)
same,Potency,astro,inactive
COc1cc(CC(C)N)c(OC)cc1Br (stereo unspecified),Potency,Es-2,inactive
same,Potency,HeLa,25.1 µM (active)
same,Potency,JEG-3,inactive
same,Potency,OV90,inactive
same,Potency,Tov112D,inactive
same,"activity, negative = cell killing",[1]; [6],-9.73%
same,"activity, negative = cell killing","[1]; at 108 µM (top of the series), tumour line B",-15.6%
same,Potency,[1]; tumour line A,35.5 µM (active) and 12.6 µM (active)
same,Potency,astro,inactive
CCO[C@H]1O[C@@H]2OC3(C)CC[C@H]4[C@H](C)CC[C@@H]([C@H]1C)[C@@]24OO3,Potency,Es-2,inactive
same,Potency,HeLa,inactive
same,Potency,JEG-3,inactive
same,Potency,OV90,inactive
same,Potency,PA-1,inactive
same,Potency,SKOV3,inactive
same,Potency,Tov-21-G,inactive
same,Potency,Tov112D,inactive
C=CCOC(Cn1ccnc1)c1ccc(Cl)cc1Cl (stereo unspecified),Potency,Es-2,inactive
same,Potency,Hek293T,inactive
same,Potency,JEG-3,inactive
same,Potency,Tov-21-G,inactive
same,Potency,Tov112D,inactive
same,"activity, negative = cell killing",[1]; [6],-23.6%
same,"activity, negative = cell killing",[1]; [7],-33.6%
same,Potency,[1]; tumour line A,20 µM (active)
Clc1ccc(CSC(Cn2ccnc2)c2ccc(Cl)cc2Cl)cc1 (stereo unspecified),Potency,Es-2,inactive
same,Potency,HeLa,inactive
same,Potency,JEG-3,inactive
same,Potency,PA-1,inactive
same,Potency,Tov-21-G,inactive
same,Potency,Tov112D,inactive
same,Potency,[1]; tumour line A,2.24 µM (active)
CCC(OC(C)=O)C(CC(C)NC)(c1ccccc1)c1ccccc1 (stereo unspecified),Potency,HeLa,31.6 µM (active)
same,Potency,Tov-21-G,inactive
CC[C@]1(O)CC[C@H]2[C@@H]3CCC4=CCCC[C@@H]4[C@H]3CC[C@@]21C,Potency,JEG-3,inactive
same,"activity, negative = cell killing",[1]; [6],-25.8%
same,Potency,[1]; tumour line A,10 µM (active)
CCCN(CCC)CCc1c[nH]c2ccccc12,Potency,Es-2,inactive
same,Potency,HeLa,inactive
same,Potency,Hek293T,inactive
same,Potency,JEG-3,inactive
same,Potency,Tov-21-G,inactive
same,Potency,Tov112D,inactive
same,"activity, negative = cell killing",[1]; [4],-11.3%
same,"activity, negative = cell killing",[1]; [5],-14%
same,Potency,[1]; tumour line A,25.1 µM (active)
same,Potency,astro,inactive
CNC(=O)NC(O)C(Cl)(Cl)Cl (stereo unspecified),Potency,Es-2,inactive
same,Potency,HeLa,inactive
same,Potency,JEG-3,inactive
same,Potency,OV90,inactive
same,Potency,PA-1,inactive
same,Potency,SKOV3,inactive
same,Potency,Tov-21-G,inactive
same,Potency,Tov112D,inactive
same,"activity, negative = cell killing",[1]; [6],-2.48%
same,"activity, negative = cell killing",[1]; [7],7%
same,"activity, negative = cell killing",[1]; [8],-5.01%
same,Potency,astro,inactive
NC1(c2ccccc2)CCCCC1,Potency,Es-2,inactive
same,Potency,Hek293T,inactive
same,Potency,JEG-3,inactive
same,Potency,OV90,inactive
same,Potency,PA-1,inactive
same,Potency,Tov-21-G,inactive
same,"activity, negative = cell killing",[1]; [4],-7.4%
same,Potency,[1]; tumour line A,63.1 µM (active)
same,Potency,astro,inactive
Cc1nnc2n1-c1sc(CCc3ccc(CC(C)C)cc3)cc1C(c1ccccc1Cl)=NC2C (stereo unspecified),Potency,JEG-3,inactive
same,Potency,Tov112D,inactive
same,Potency,astro,35.5 µM (active)
CN1CCc2cc(Cl)c(O)cc2[C@H]2c3ccccc3CC[C@@H]21,Potency,Es-2,inactive
same,Potency,HeLa,inactive
same,Potency,Hek293T,inactive
same,Potency,PA-1,inactive
same,Potency,SKOV3,inactive
same,Potency,Tov-21-G,inactive
same,Potency,Tov112D,inactive
same,"activity, negative = cell killing",[1]; [6],-22.7%
same,Potency,[1]; tumour line A,11.2 µM (active)
same,Potency,astro,inactive
COc1ccc2c(C(=O)c3ccc(Cl)cc3)c(C)n(CC(=O)O)c2c1,Potency,Hek293T,inactive
same,Potency,JEG-3,inactive
same,Potency,OV90,inactive
same,"activity, negative = cell killing",[1]; [6],-15.8%
same,"activity, negative = cell killing",[1]; [7],-19.1%
same,Potency,astro,inactive
O=C1NCN(c2ccccc2)C12CCN(CCCOc1ccc(F)cc1)CC2,Potency,Es-2,inactive
same,Potency,HeLa,inactive
same,Potency,JEG-3,inactive
same,Potency,OV90,inactive
same,Potency,PA-1,inactive
same,Potency,SKOV3,inactive
same,Potency,Tov-21-G,inactive
same,Potency,Tov112D,inactive
C[C@@H]1O[C@@H](O[C@@H]2C=C3CC[C@@H]4[C@H](CC[C@]5(C)[C@@H](c6ccc(=O)oc6)CC[C@]45O)[C@@]3(C)CC2)[C@H](O)[C@H](O)[C@H]1O,Potency,JEG-3,inactive
same,Potency,astro,0.0282 µM (active)
same,Potency,[3],0.0125 µM (active)
CC(=O)OC1(c2ccccc2)CCN(CCc2ccccc2)CC1,Potency,Es-2,inactive
same,Potency,HeLa,inactive
same,Potency,Hek293T,inactive
same,Potency,JEG-3,inactive
same,Potency,PA-1,inactive
same,Potency,Tov-21-G,inactive
same,Potency,Tov112D,inactive
same,Potency,astro,inactive
